This passage reports binding signal results from PMC11006913.

Assay in all cases: PBM; 200 nM protein, PBS
Conditions in all cases: dsDNA, one strand shown

In assay [1] the target is ALX1 (Homo sapiens, UniProt Q15699 118-204, L144V).
Assay [2] concerns the target ALX1 (Homo sapiens, UniProt Q15699 118-204, L144R).
For assay [3], the target named is ALX1 (Homo sapiens, UniProt Q15699 118-204).
The target of assay [4] is ALX3 (Homo sapiens, UniProt O95076 139-225, N203Q).
In assay [5] the target is HOXD13 (Homo sapiens, UniProt P35453 263-343, T313R).
Assay [6] has as its target HOXD13 (Homo sapiens, UniProt P35453 263-343).
In assay [7] the target is ALX3 (Homo sapiens, UniProt O95076 139-225).
Assay [8] addresses ALX3 (Homo sapiens, UniProt O95076 139-225, L168Q).
Assay [9] has as its target HOXD13 (Homo sapiens, UniProt P35453 263-343, T313A).
The target in assay [10] is ALX3 (Homo sapiens, UniProt O95076 139-225, L168V).
Assay [11] has as its target ALX3 (Homo sapiens, UniProt O95076 139-225, N203S).

ALX1 (Homo sapiens, UniProt Q15699 118-204), sequence (Q15699 118-204): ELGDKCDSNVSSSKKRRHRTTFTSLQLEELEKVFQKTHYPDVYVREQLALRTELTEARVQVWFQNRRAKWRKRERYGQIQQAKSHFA
ALX1 (Homo sapiens, UniProt Q15699 118-204, L144R), sequence (Q15699 118-204 L144R): as the sequence (Q15699 118-204) above, with L27R counted along it
ALX1 (Homo sapiens, UniProt Q15699 118-204, L144V), sequence (Q15699 118-204 L144V): as the sequence (Q15699 118-204) above, with L27V counted along it
ALX3 (Homo sapiens, UniProt O95076 139-225, N203Q), sequence (O95076 139-225 N203Q): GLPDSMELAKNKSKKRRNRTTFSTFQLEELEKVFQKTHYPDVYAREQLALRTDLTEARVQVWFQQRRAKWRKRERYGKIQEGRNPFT
ALX3 (Homo sapiens, UniProt O95076 139-225, L168V), sequence (O95076 139-225 L168V): as the sequence (O95076 139-225 N203Q) above, with L30V, Q65N counted along it
ALX3 (Homo sapiens, UniProt O95076 139-225, N203S), sequence (O95076 139-225 N203S): as the sequence (O95076 139-225 N203Q) above, with Q65S counted along it
HOXD13 (Homo sapiens, UniProt P35453 263-343), sequence (P35453 263-343): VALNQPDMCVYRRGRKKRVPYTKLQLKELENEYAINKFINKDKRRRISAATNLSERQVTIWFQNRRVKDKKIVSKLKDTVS
HOXD13 (Homo sapiens, UniProt P35453 263-343, T313A), sequence (P35453 263-343 T313A): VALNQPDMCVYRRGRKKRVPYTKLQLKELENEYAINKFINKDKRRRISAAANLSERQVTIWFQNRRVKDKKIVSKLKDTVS
ALX3 (Homo sapiens, UniProt O95076 139-225), sequence (O95076 139-225): as the sequence (O95076 139-225 N203Q) above, with Q65N counted along it
ALX3 (Homo sapiens, UniProt O95076 139-225, L168Q), sequence (O95076 139-225 L168Q): as the sequence (O95076 139-225 N203Q) above, with L30Q, Q65N counted along it
HOXD13 (Homo sapiens, UniProt P35453 263-343, T313R), sequence (P35453 263-343 T313R): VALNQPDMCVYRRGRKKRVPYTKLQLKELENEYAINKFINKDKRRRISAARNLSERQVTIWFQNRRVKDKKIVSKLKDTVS

Take CACAGAGC: the binding signal was 6.53 upbm affinity estimate (log intensity, higher = more binding, comparable within an allelic series) in the assay with ALX1 [1]; 6.53 upbm affinity estimate (log intensity, higher = more binding, comparable within an allelic series) with ALX1 [2]; 6.59 upbm affinity estimate (log intensity, higher = more binding, comparable within an allelic series) with ALX1 [3].
Take CGGCCGAG: the binding signal with ALX1 [1] was 6.33 upbm affinity estimate (log intensity, higher = more binding, comparable within an allelic series); with ALX1 [2], 6.51 upbm affinity estimate (log intensity, higher = more binding, comparable within an allelic series); with ALX1 [3] it was 6.15 upbm affinity estimate (log intensity, higher = more binding, comparable within an allelic series).
Regarding ACCCGCGT, the binding signal in the assay with ALX1 [1] was 6.47 upbm affinity estimate (log intensity, higher = more binding, comparable within an allelic series); with ALX1 [2], 6.51 upbm affinity estimate (log intensity, higher = more binding, comparable within an allelic series); with ALX1 [3], 6.45 upbm affinity estimate (log intensity, higher = more binding, comparable within an allelic series).
On to ATTTATCG, for which the binding signal with ALX1 [1] is 8.96 upbm affinity estimate (log intensity, higher = more binding, comparable within an allelic series); with ALX1 [2], 8.71 upbm affinity estimate (log intensity, higher = more binding, comparable within an allelic series); with ALX1 [3] it was 9.21 upbm affinity estimate (log intensity, higher = more binding, comparable within an allelic series).
As for CTGGGCGA, the binding signal in the assay with ALX1 [1] is 6.34 upbm affinity estimate (log intensity, higher = more binding, comparable within an allelic series); with ALX1 [2] it was 6.37 upbm affinity estimate (log intensity, higher = more binding, comparable within an allelic series); with ALX1 [3] it was 6.87 upbm affinity estimate (log intensity, higher = more binding, comparable within an allelic series).
Turning to CTGCTAGC, the binding signal is 6.36 upbm affinity estimate (log intensity, higher = more binding, comparable within an allelic series) in the assay with ALX1 [1]; 6.39 upbm affinity estimate (log intensity, higher = more binding, comparable within an allelic series) with ALX1 [2]; 6.42 upbm affinity estimate (log intensity, higher = more binding, comparable within an allelic series) with ALX1 [3].
With AGCGCAGC, the binding signal is 6.5 upbm affinity estimate (log intensity, higher = more binding, comparable within an allelic series) with ALX1 [1]; 6.49 upbm affinity estimate (log intensity, higher = more binding, comparable within an allelic series) with ALX1 [2]; 6.42 upbm affinity estimate (log intensity, higher = more binding, comparable within an allelic series) in the assay with ALX1 [3].
Consider CATTAAAG, for which the binding signal with ALX1 [1] was 9.86 upbm affinity estimate (log intensity, higher = more binding, comparable within an allelic series); with ALX1 [2], 9.67 upbm affinity estimate (log intensity, higher = more binding, comparable within an allelic series); with ALX1 [3], 10.1 upbm affinity estimate (log intensity, higher = more binding, comparable within an allelic series).
Take AGCCACAG: the binding signal with ALX1 [1] was 6.62 upbm affinity estimate (log intensity, higher = more binding, comparable within an allelic series); in the assay with ALX1 [2], 6.52 upbm affinity estimate (log intensity, higher = more binding, comparable within an allelic series); with ALX1 [3], 6.67 upbm affinity estimate (log intensity, higher = more binding, comparable within an allelic series).
Turning to CGACTGCC, the binding signal with ALX1 [1] is 6.48 upbm affinity estimate (log intensity, higher = more binding, comparable within an allelic series); with ALX1 [2], 6.43 upbm affinity estimate (log intensity, higher = more binding, comparable within an allelic series); with ALX1 [3], 6.37 upbm affinity estimate (log intensity, higher = more binding, comparable within an allelic series).
On to CCAGACTC, for which the binding signal was 6.24 upbm affinity estimate (log intensity, higher = more binding, comparable within an allelic series) with ALX1 [1]; 6.47 upbm affinity estimate (log intensity, higher = more binding, comparable within an allelic series) with ALX1 [2]; 6.13 upbm affinity estimate (log intensity, higher = more binding, comparable within an allelic series) with ALX1 [3].
Consider ATATTGTC, for which the binding signal in the assay with ALX1 [1] was 8.09 upbm affinity estimate (log intensity, higher = more binding, comparable within an allelic series); with ALX1 [2] it was 8.02 upbm affinity estimate (log intensity, higher = more binding, comparable within an allelic series); in the assay with ALX1 [3] it was 8 upbm affinity estimate (log intensity, higher = more binding, comparable within an allelic series).
As to AGCAATAT, the binding signal is 8.17 upbm affinity estimate (log intensity, higher = more binding, comparable within an allelic series) with ALX1 [1]; 8.11 upbm affinity estimate (log intensity, higher = more binding, comparable within an allelic series) with ALX1 [2]; 8.09 upbm affinity estimate (log intensity, higher = more binding, comparable within an allelic series) with ALX1 [3].
As to CGGACGGA, the binding signal was 6.3 upbm affinity estimate (log intensity, higher = more binding, comparable within an allelic series) with ALX1 [1]; 6.37 upbm affinity estimate (log intensity, higher = more binding, comparable within an allelic series) with ALX1 [2]; 6.28 upbm affinity estimate (log intensity, higher = more binding, comparable within an allelic series) with ALX1 [3].
For GCTGGCAC, the binding signal with ALX1 [1] is 6.46 upbm affinity estimate (log intensity, higher = more binding, comparable within an allelic series); in the assay with ALX1 [2] it was 6.45 upbm affinity estimate (log intensity, higher = more binding, comparable within an allelic series); in the assay with ALX1 [3] it was 6.58 upbm affinity estimate (log intensity, higher = more binding, comparable within an allelic series).
Regarding TAGGATAA, the binding signal was 8.45 upbm affinity estimate (log intensity, higher = more binding, comparable within an allelic series) with ALX1 [1]; 8.36 upbm affinity estimate (log intensity, higher = more binding, comparable within an allelic series) with ALX1 [2]; 8.67 upbm affinity estimate (log intensity, higher = more binding, comparable within an allelic series) with ALX1 [3].
For CACCTTCG, the binding signal in the assay with ALX1 [1] was 6.61 upbm affinity estimate (log intensity, higher = more binding, comparable within an allelic series); with ALX1 [2], 6.38 upbm affinity estimate (log intensity, higher = more binding, comparable within an allelic series); with ALX1 [3], 6.33 upbm affinity estimate (log intensity, higher = more binding, comparable within an allelic series).
Consider CCTCAATC, for which the binding signal was 7.8 upbm affinity estimate (log intensity, higher = more binding, comparable within an allelic series) in the assay with ALX1 [1]; 7.78 upbm affinity estimate (log intensity, higher = more binding, comparable within an allelic series) in the assay with ALX1 [2]; 7.96 upbm affinity estimate (log intensity, higher = more binding, comparable within an allelic series) with ALX1 [3].
As to AAATGGGA, the binding signal was 8.33 upbm affinity estimate (log intensity, higher = more binding, comparable within an allelic series) with ALX1 [1]; 8.01 upbm affinity estimate (log intensity, higher = more binding, comparable within an allelic series) in the assay with ALX1 [2]; 8.46 upbm affinity estimate (log intensity, higher = more binding, comparable within an allelic series) with ALX1 [3].
For GAGGAGCC, the binding signal was 6.5 upbm affinity estimate (log intensity, higher = more binding, comparable within an allelic series) in the assay with ALX1 [1]; 6.54 upbm affinity estimate (log intensity, higher = more binding, comparable within an allelic series) in the assay with ALX1 [2]; 6.27 upbm affinity estimate (log intensity, higher = more binding, comparable within an allelic series) in the assay with ALX1 [3].
Take AGATCATC: the binding signal was 7.78 upbm affinity estimate (log intensity, higher = more binding, comparable within an allelic series) in the assay with ALX1 [1]; 7.76 upbm affinity estimate (log intensity, higher = more binding, comparable within an allelic series) in the assay with ALX1 [2]; 7.9 upbm affinity estimate (log intensity, higher = more binding, comparable within an allelic series) with ALX1 [3].
In the case of CCTTGGCG, the binding signal with ALX1 [1] is 6.13 upbm affinity estimate (log intensity, higher = more binding, comparable within an allelic series); with ALX1 [2] it was 6.15 upbm affinity estimate (log intensity, higher = more binding, comparable within an allelic series); in the assay with ALX1 [3], 6.14 upbm affinity estimate (log intensity, higher = more binding, comparable within an allelic series).
Turning to AGCCTTCG, the binding signal in the assay with ALX1 [1] is 6.33 upbm affinity estimate (log intensity, higher = more binding, comparable within an allelic series); with ALX1 [2], 6.46 upbm affinity estimate (log intensity, higher = more binding, comparable within an allelic series); with ALX1 [3], 6.29 upbm affinity estimate (log intensity, higher = more binding, comparable within an allelic series).
For CGACAGGC, the binding signal with ALX1 [1] is 6.36 upbm affinity estimate (log intensity, higher = more binding, comparable within an allelic series); with ALX1 [2], 6.36 upbm affinity estimate (log intensity, higher = more binding, comparable within an allelic series); with ALX1 [3] it was 6.15 upbm affinity estimate (log intensity, higher = more binding, comparable within an allelic series).
On to CAGACTGG, for which the binding signal was 6.33 upbm affinity estimate (log intensity, higher = more binding, comparable within an allelic series) in the assay with ALX1 [1]; 6.4 upbm affinity estimate (log intensity, higher = more binding, comparable within an allelic series) with ALX1 [2]; 6.39 upbm affinity estimate (log intensity, higher = more binding, comparable within an allelic series) with ALX1 [3].
As to GTCCAGAC, the binding signal was 6.53 upbm affinity estimate (log intensity, higher = more binding, comparable within an allelic series) in the assay with ALX1 [1]; 6.49 upbm affinity estimate (log intensity, higher = more binding, comparable within an allelic series) with ALX1 [2]; 6.42 upbm affinity estimate (log intensity, higher = more binding, comparable within an allelic series) in the assay with ALX1 [3].
Turning to AATATTTA, the binding signal with ALX1 [1] is 9.37 upbm affinity estimate (log intensity, higher = more binding, comparable within an allelic series); in the assay with ALX1 [2], 9.47 upbm affinity estimate (log intensity, higher = more binding, comparable within an allelic series); with ALX1 [3], 9.54 upbm affinity estimate (log intensity, higher = more binding, comparable within an allelic series).
For CGGGTTCC, the binding signal was 6.36 upbm affinity estimate (log intensity, higher = more binding, comparable within an allelic series) with ALX1 [1]; 6.23 upbm affinity estimate (log intensity, higher = more binding, comparable within an allelic series) with ALX1 [2]; 6.28 upbm affinity estimate (log intensity, higher = more binding, comparable within an allelic series) with ALX1 [3].
On to CCTTTAAC, for which the binding signal with ALX1 [1] is 8.41 upbm affinity estimate (log intensity, higher = more binding, comparable within an allelic series); in the assay with ALX1 [2], 8.36 upbm affinity estimate (log intensity, higher = more binding, comparable within an allelic series); with ALX1 [3], 8.65 upbm affinity estimate (log intensity, higher = more binding, comparable within an allelic series).
In the case of ACTTATTA, the binding signal in the assay with ALX3 [4] is 8.57 upbm affinity estimate (log intensity, higher = more binding, comparable within an allelic series).
With GGAGAAAC, the binding signal with ALX1 [1] was 6.41 upbm affinity estimate (log intensity, higher = more binding, comparable within an allelic series); in the assay with ALX1 [2], 6.7 upbm affinity estimate (log intensity, higher = more binding, comparable within an allelic series); with ALX1 [3], 6.58 upbm affinity estimate (log intensity, higher = more binding, comparable within an allelic series).
Take AAAAATGT: the binding signal was 8.02 upbm affinity estimate (log intensity, higher = more binding, comparable within an allelic series) in the assay with ALX1 [1]; 8.01 upbm affinity estimate (log intensity, higher = more binding, comparable within an allelic series) with ALX1 [2]; 8.15 upbm affinity estimate (log intensity, higher = more binding, comparable within an allelic series) with ALX1 [3].
For GCTTCGAC, the binding signal in the assay with ALX3 [4] was 7.77 upbm affinity estimate (log intensity, higher = more binding, comparable within an allelic series); with HOXD13 [5], 9.46 upbm affinity estimate (log intensity, higher = more binding, comparable within an allelic series); with HOXD13 [6] it was 9.32 upbm affinity estimate (log intensity, higher = more binding, comparable within an allelic series); with ALX3 [7] it was 7.65 upbm affinity estimate (log intensity, higher = more binding, comparable within an allelic series); in the assay with ALX3 [8] it was 7.79 upbm affinity estimate (log intensity, higher = more binding, comparable within an allelic series); with HOXD13 [9], 9.54 upbm affinity estimate (log intensity, higher = more binding, comparable within an allelic series). Further, the binding signal is 7.79 upbm affinity estimate (log intensity, higher = more binding, comparable within an allelic series) in the assay with ALX3 [10] and 7.83 upbm affinity estimate (log intensity, higher = more binding, comparable within an allelic series) in the assay with ALX3 [11].
